Measurements taken from paper PMC12864922, “TDP-43 directly inhibits mRNA accumulation in neurites through modulation of mRNA stability”.
Where a chain is given by its changes, count along the chain named. The full ranking holds about 9,900 sequences; the median of “r (bound/input frequency ratio)” is about 0.7, and the highest 2% start at about 6.5. For the sample, the highest values were picked, then their nearest neighbours and some sequences at random.

B1: ENSMUSG00000031028.245|Tub (ssRNA)
RNA: GGGAGUUCUACAGUCCGACGAUCGCUUCGAUAUCCGCAUGCUAGCCCUCCAUUGGGAUGGCACCACUCAUCUGGUGGGCUUGGGAACUCCAAGCUCUUGCCUGUGUGCCAUCUGUGAGAAGCUUCUUGGAGCUGAGACACCAGAGGGAAGCAAAGAGCAUUUAGACAUUGCUUUUUGCUUUGAAAUAGAUAUGUUUGGAAACGCUAAGUAGAAGUUUAAAAAGUAGAGUCAUGUAGAGUCAUGCUUUGAAUAUGUGGGUCAUGCUUUAGAUAUGAAGAGGCUAUGCAGGUAAGGAGGCUGGAUCUCUUGCGGUCGCACUAGUGUGGAAUUCUCGGGUGUCAAGG
B2: ENSMUSG00000028439.189|Fam219a|1:11;21:28 (ssRNA)
RNA: GGGAGUUCUACAGUCCGACGAUCGCUUCGAUAUCCGCAUGCUAACACACACACAUGUACCCGACACACACAUGAGCCUAUCUGUCCAGGGAACCAGAUUGGUGUCCGAGAUGAGGAAAUGGCUGUGGCCUGGGAAAUCAGUGAGAGGCCGCUUGGGAAUGAGAAUGCAGUGGACUGAAAGCACAGCCUGGCCAUCUGGAACCUGGGUUCUGGUCCCAGCCUCGGCAUUCUCCCUGAGCUCCUAAGCAAUUCCCAGGCUUCUCUAGGGCUUCAGUUCUCACAACUGGAAAAUAAAGAGUAGCUGCUCUUGCGGUCGCACUAGUGUGGAAUUCUCGGGUGUCAAGG
B3: ENSMUSG00000031028.94|Tub (ssRNA)
RNA: GGGAGUUCUACAGUCCGACGAUCGCUUCGAUAUCCGCAUGCUAAGCUCUGGUGGUCAGCAGAAAGCACUCCCACUUCAAAAGGGCCCAUUAGGCCCAAAGGGGGUUAGGAGUGGUAGGGAUAGGUGCGUGGCAGGUCCCUGCUAGGAUUGCAGGGGCCUGGCCAUGUGUAUUAGCUGGAGGCUUAGAAUGCUAGCUCAUUUGUUGCUACAGAUUUGCCCAGUGCUUGCACACGUAAGAACCCAGCUCUCAAGGCCAAAUAUCUGAGUGGAUGGGGAUGAUAGGAGUCAUCCAGUAGACUCCCUCUCUUGCGGUCGCACUAGUGUGGAAUUCUCGGGUGUCAAGG
B4: ENSMUSG00000058297.426|Spock2 (ssRNA)
RNA: GGGAGUUCUACAGUCCGACGAUCGCUUCGAUAUCCGCAUGCUAGUGGCAGGCCCCAGGGGUCCAGAAGUUUGUCCCUCUCUAAAACGCUCCCCACCCCAUACUGCUUUUCACCCCACUGAGACCGAGUCCCACAAAGGUAGGCAGAACAGCUGUUCCUGGUGGGGCUGAAGGUUCCCAAGUAGCUUCUAGUUAAGCAAGCUUCGUGUUUCCUCAGGAGCAAGGUCACACAGGUCAGAUUAUUGUCGGUCCUGCGGGCCUCAUCCUUGAAUAAGCUGCCUGCCCAGUUCCUCCAUCCGUGUUCCCUCUUGCGGUCGCACUAGUGUGGAAUUCUCGGGUGUCAAGG
B5: ENSMUSG00000061578.1439|Ksr2 (ssRNA)
RNA: GGGAGUUCUACAGUCCGACGAUCGCUUCGAUAUCCGCAUGCUAUUGAUUUAGAUGCCAAUCAGGAAGGCAAGUAGGAUGGAUGGAUGAGUGAGUGGAUAGGUAGGUAUAUAAAUGGAUGGAUGGGUGAUGGAUGGGUAAAUGAAUGGAUAGGUAUGUGAAUGAAUGGAUGAUGGAUGAAUGGAUGGGUAGGUGGGUAGAUAGGUAUAUGAAUGAAUGGAUGAAUGGAUGGGUGAAUGGAUGGAUAGGUAUGUGAAUAAAUGGAUGGAUGGAUGGAUUGAUUUGUGAAUGAAUGGAUGAAUGGACUCUUGCGGUCGCACUAGUGUGGAAUUCUCGGGUGUCAAGG
B6: ENSMUSG00000061578.1441|Ksr2 (ssRNA)
RNA: GGGAGUUCUACAGUCCGACGAUCGCUUCGAUAUCCGCAUGCUACCAAUCAGGAAGGCAAGUAGGAUGGAUGGAUGAGUGAGUGGAUAGGUAGGUAUAUAAAUGGAUGGAUGGGUGAUGGAUGGGUAAAUGAAUGGAUAGGUAUGUGAAUGAAUGGAUGAUGGAUGAAUGGAUGGGUAGGUGGGUAGAUAGGUAUAUGAAUGAAUGGAUGAAUGGAUGGGUGAAUGGAUGGAUAGGUAUGUGAAUAAAUGGAUGGAUGGAUGGAUUGAUUUGUGAAUGAAUGGAUGAAUGGAUGGGUAGGUGGGCUCUUGCGGUCGCACUAGUGUGGAAUUCUCGGGUGUCAAGG
B7: ENSMUSG00000061578.1451|Ksr2|37:41;132:136 (ssRNA)
RNA: GGGAGUUCUACAGUCCGACGAUCGCUUCGAUAUCCGCAUGCUAGAUGGAUGGGUGAUGGAUGGGUAAAUGAAUGGAUAGCAUACUGAAUGAAUGGAUGAUGGAUGAAUGGAUGGGUAGGUGGGUAGAUAGGUAUAUGAAUGAAUGGAUGAAUGGAUGGGUGAAUGGAUGGAUAGCAUACUGAAUAAAUGGAUGGAUGGAUGGAUUGAUUUGUGAAUGAAUGGAUGAAUGGAUGGGUAGGUGGGUGGAUGCAUAGGCAAGUAGAUGAAUGAAUAUGUGGGUAGAAGGGUGAGUGGGUGGAUGAACUCUUGCGGUCGCACUAGUGUGGAAUUCUCGGGUGUCAAGG
B8: ENSMUSG00000061578.1445|Ksr2 (ssRNA)
RNA: GGGAGUUCUACAGUCCGACGAUCGCUUCGAUAUCCGCAUGCUAGAUGGAUGAGUGAGUGGAUAGGUAGGUAUAUAAAUGGAUGGAUGGGUGAUGGAUGGGUAAAUGAAUGGAUAGGUAUGUGAAUGAAUGGAUGAUGGAUGAAUGGAUGGGUAGGUGGGUAGAUAGGUAUAUGAAUGAAUGGAUGAAUGGAUGGGUGAAUGGAUGGAUAGGUAUGUGAAUAAAUGGAUGGAUGGAUGGAUUGAUUUGUGAAUGAAUGGAUGAAUGGAUGGGUAGGUGGGUGGAUGCAUAGGCAAGUAGAUGAACUCUUGCGGUCGCACUAGUGUGGAAUUCUCGGGUGUCAAGG
B9: ENSMUSG00000061578.1444|Ksr2|79:83;174:178 (ssRNA)
RNA: GGGAGUUCUACAGUCCGACGAUCGCUUCGAUAUCCGCAUGCUAAGGAUGGAUGGAUGAGUGAGUGGAUAGGUAGGUAUAUAAAUGGAUGGAUGGGUGAUGGAUGGGUAAAUGAAUGGAUAGCAUACUGAAUGAAUGGAUGAUGGAUGAAUGGAUGGGUAGGUGGGUAGAUAGGUAUAUGAAUGAAUGGAUGAAUGGAUGGGUGAAUGGAUGGAUAGCAUACUGAAUAAAUGGAUGGAUGGAUGGAUUGAUUUGUGAAUGAAUGGAUGAAUGGAUGGGUAGGUGGGUGGAUGCAUAGGCAAGUACUCUUGCGGUCGCACUAGUGUGGAAUUCUCGGGUGUCAAGG
B10: ENSMUSG00000061578.1450|Ksr2 (ssRNA)
RNA: GGGAGUUCUACAGUCCGACGAUCGCUUCGAUAUCCGCAUGCUAUAAAUGGAUGGAUGGGUGAUGGAUGGGUAAAUGAAUGGAUAGGUAUGUGAAUGAAUGGAUGAUGGAUGAAUGGAUGGGUAGGUGGGUAGAUAGGUAUAUGAAUGAAUGGAUGAAUGGAUGGGUGAAUGGAUGGAUAGGUAUGUGAAUAAAUGGAUGGAUGGAUGGAUUGAUUUGUGAAUGAAUGGAUGAAUGGAUGGGUAGGUGGGUGGAUGCAUAGGCAAGUAGAUGAAUGAAUAUGUGGGUAGAAGGGUGAGUGGGUGCUCUUGCGGUCGCACUAGUGUGGAAUUCUCGGGUGUCAAGG
B11: ENSMUSG00000061578.1446|Ksr2 (ssRNA)
RNA: GGGAGUUCUACAGUCCGACGAUCGCUUCGAUAUCCGCAUGCUAUGAGUGAGUGGAUAGGUAGGUAUAUAAAUGGAUGGAUGGGUGAUGGAUGGGUAAAUGAAUGGAUAGGUAUGUGAAUGAAUGGAUGAUGGAUGAAUGGAUGGGUAGGUGGGUAGAUAGGUAUAUGAAUGAAUGGAUGAAUGGAUGGGUGAAUGGAUGGAUAGGUAUGUGAAUAAAUGGAUGGAUGGAUGGAUUGAUUUGUGAAUGAAUGGAUGAAUGGAUGGGUAGGUGGGUGGAUGCAUAGGCAAGUAGAUGAAUGAAUACUCUUGCGGUCGCACUAGUGUGGAAUUCUCGGGUGUCAAGG
B12: ENSMUSG00000061578.1444|Ksr2 (ssRNA)
RNA: B9 RNA with C122G, A123U, U124A, A125U, C126G, C217G, A218U, U219A, A220U, C221G
B13: ENSMUSG00000061578.1448|Ksr2 (ssRNA)
RNA: GGGAGUUCUACAGUCCGACGAUCGCUUCGAUAUCCGCAUGCUAUAGGUAGGUAUAUAAAUGGAUGGAUGGGUGAUGGAUGGGUAAAUGAAUGGAUAGGUAUGUGAAUGAAUGGAUGAUGGAUGAAUGGAUGGGUAGGUGGGUAGAUAGGUAUAUGAAUGAAUGGAUGAAUGGAUGGGUGAAUGGAUGGAUAGGUAUGUGAAUAAAUGGAUGGAUGGAUGGAUUGAUUUGUGAAUGAAUGGAUGAAUGGAUGGGUAGGUGGGUGGAUGCAUAGGCAAGUAGAUGAAUGAAUAUGUGGGUAGAAGCUCUUGCGGUCGCACUAGUGUGGAAUUCUCGGGUGUCAAGG
B14: ENSMUSG00000061578.1443|Ksr2|85:89;180:184 (ssRNA)
RNA: GGGAGUUCUACAGUCCGACGAUCGCUUCGAUAUCCGCAUGCUAGCAAGUAGGAUGGAUGGAUGAGUGAGUGGAUAGGUAGGUAUAUAAAUGGAUGGAUGGGUGAUGGAUGGGUAAAUGAAUGGAUAGCAUACUGAAUGAAUGGAUGAUGGAUGAAUGGAUGGGUAGGUGGGUAGAUAGGUAUAUGAAUGAAUGGAUGAAUGGAUGGGUGAAUGGAUGGAUAGCAUACUGAAUAAAUGGAUGGAUGGAUGGAUUGAUUUGUGAAUGAAUGGAUGAAUGGAUGGGUAGGUGGGUGGAUGCAUAGGCUCUUGCGGUCGCACUAGUGUGGAAUUCUCGGGUGUCAAGG
B15: ENSMUSG00000061578.1440|Ksr2 (ssRNA)
RNA: GGGAGUUCUACAGUCCGACGAUCGCUUCGAUAUCCGCAUGCUAUAGAUGCCAAUCAGGAAGGCAAGUAGGAUGGAUGGAUGAGUGAGUGGAUAGGUAGGUAUAUAAAUGGAUGGAUGGGUGAUGGAUGGGUAAAUGAAUGGAUAGGUAUGUGAAUGAAUGGAUGAUGGAUGAAUGGAUGGGUAGGUGGGUAGAUAGGUAUAUGAAUGAAUGGAUGAAUGGAUGGGUGAAUGGAUGGAUAGGUAUGUGAAUAAAUGGAUGGAUGGAUGGAUUGAUUUGUGAAUGAAUGGAUGAAUGGAUGGGUACUCUUGCGGUCGCACUAGUGUGGAAUUCUCGGGUGUCAAGG
B16: ENSMUSG00000061578.1442|Ksr2 (ssRNA)
RNA: GGGAGUUCUACAGUCCGACGAUCGCUUCGAUAUCCGCAUGCUAAGGAAGGCAAGUAGGAUGGAUGGAUGAGUGAGUGGAUAGGUAGGUAUAUAAAUGGAUGGAUGGGUGAUGGAUGGGUAAAUGAAUGGAUAGGUAUGUGAAUGAAUGGAUGAUGGAUGAAUGGAUGGGUAGGUGGGUAGAUAGGUAUAUGAAUGAAUGGAUGAAUGGAUGGGUGAAUGGAUGGAUAGGUAUGUGAAUAAAUGGAUGGAUGGAUGGAUUGAUUUGUGAAUGAAUGGAUGAAUGGAUGGGUAGGUGGGUGGAUGCUCUUGCGGUCGCACUAGUGUGGAAUUCUCGGGUGUCAAGG

target: TDP-43 (Homo sapiens, UniProt Q13148 1-414); experiment: RNA Bind-n-Seq with designed 260-mer pool; 25 mM Tris-HCl, 150 mM KCl, 3 mM MgCl2, BSA (printed 500 mg/mL), 20 units/mL SUPERase IN; pH not stated; 500 nM RNA pool, 1 h, 4 C; TDP-43 5, 50, 500 nM; high values mean tight binding; details: protein: recombinant; tags: SBP (GST cleaved off with PreScission; pGEX-GST-SBP)
Sequence (Q13148 whole entry): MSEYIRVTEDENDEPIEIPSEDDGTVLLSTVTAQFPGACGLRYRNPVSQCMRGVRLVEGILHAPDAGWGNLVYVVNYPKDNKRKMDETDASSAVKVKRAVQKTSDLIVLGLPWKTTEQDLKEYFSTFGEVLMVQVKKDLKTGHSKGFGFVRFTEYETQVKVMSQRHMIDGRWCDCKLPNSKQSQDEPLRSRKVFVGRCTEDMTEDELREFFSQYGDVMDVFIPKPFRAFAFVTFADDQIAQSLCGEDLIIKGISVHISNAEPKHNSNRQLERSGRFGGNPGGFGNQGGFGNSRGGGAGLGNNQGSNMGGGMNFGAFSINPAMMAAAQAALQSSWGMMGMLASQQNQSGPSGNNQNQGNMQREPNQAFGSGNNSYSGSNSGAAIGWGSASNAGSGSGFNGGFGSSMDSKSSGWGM
In short: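 The incubation lasted 1 h at 4 °C and used 500 nM of an in vitro-transcribed 260-nt 3′ UTR oligo pool with recombinant SBP-tagged TDP-43 at 5, 50 or 500 nM immobilized on streptavidin beads. It took place in 25 mM Tris-HCl, 150 mM KCl, 3 mM MgCl2, BSA and SUPERase IN. Bound RNA was washed, eluted with biotin, converted to cDNA, PCR-amplified and sequenced to give R, each oligo's normalized abundance in the bound sample divided by that in input. Two independent protein batches provided the duplicates.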

Row | Binder | binding signal
1 | B1 | 2.93 R (bound/input frequency ratio)
2 | B2 | 0.604 R (bound/input frequency ratio)
3 | B3 | 0.759 R (bound/input frequency ratio)
4 | B4 | 0.272 R (bound/input frequency ratio)
5 | B5 | 6.02 R (bound/input frequency ratio)
6 | B6 | 5.22 R (bound/input frequency ratio)
7 | B7 | 5.32 R (bound/input frequency ratio)
8 | B8 | 4.8 R (bound/input frequency ratio)
9 | B9 | 5.84 R (bound/input frequency ratio)
10 | B10 | 4.15 R (bound/input frequency ratio)
11 | B11 | 11 R (bound/input frequency ratio)
12 | B12 | 3.7 R (bound/input frequency ratio)
13 | B13 | 6.14 R (bound/input frequency ratio)
14 | B14 | 6.75 R (bound/input frequency ratio)
15 | B15 | 11.5 R (bound/input frequency ratio)
16 | B16 | 7.5 R (bound/input frequency ratio)
